Bioassay records (PubChem BioAssay)
The list is not random: actives were taken first. Their share in the collection is about 4.2%.
ALOX12 inh = Primary qHTS assay for inhibitors of human arachidonate 12S-lipoxygenase (ALOX12): Round 2 | Potency, µM (series often up to 108 µM), for inactives: top-dose activity change, negative = inhibition, usual class: inhibitors | actives 1.1% (n = 580,000) | AID 1671190, 2021 | Polyunsaturated fatty acid lipoxygenase ALOX12 (Homo sapiens), P18054 | purified 12hLO, xylenol orange hydroperoxide absorbance
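Hydroperoxide product was detected by ferrous iron/xylenol orange as the 573 to 405 nm absorbance ratio. Arachidonic acid at 40 uM (final) was turned over for 30 min at room temperature by 150 nM human 12hLO, pH 7.0 Hepes buffer, after 15 min compound preincubation.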
Sfp PPTase inh = qHTS Assay for Inhibitors of Bacillus subtilis Sfp phosphopantetheinyl transferase (PPTase) | Potency, µM, for the others: largest response in the series, negative = inhibition, most hits filed as inhibitors | 4'-phosphopantetheinyl transferase ffp (Bacillus subtilis), Q9F4F7 | actives 3.5% (n = 310,000) | AID 1490, 2009 | Biochemical Sfp PPTase activity, qHTS;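 note: the enzyme is Sfp with the accession as filed and its product quenches rhodamine fluorescence; 0% = enzyme reaction without inhibitor and -100% = no enzyme wells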
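Compounds were incubated with enzyme (final 15 nM) for 15 min at room temperature before substrate addition started the reaction. Fluorescence at 525 nm excitation, 598 nm emission was recorded immediately and after 30 minutes.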
PLK1 PBD block = qHTS for Inhibitors of PLK1-PDB (polo-like kinase 1 - polo-box domain): Primary Screen; Plk1 PBD binding of FITC phosphopeptide, fluorescence polarization; actives 2.8% (n = 360,000); Potency, µM, inactives show max response, negative = inhibition, usual class: inhibitors; Serine/threonine-protein kinase PLK1 (Homo sapiens), P53350; note: series mostly up to about 57 µM; nearly all actives have a fitted effect of over 65% in size
VDR inh = Inhibitors of the vitamin D receptor (VDR): qHTS. Vitamin D3 receptor (Homo sapiens), P11473. VDR-SRC2-3 peptide fluorescence polarization, 2 h. Potency, µM, without a hit: max response, negative = inhibition, usual class: inhibitors. actives 0.93% (n = 400,000)
Target sequence (P11473 whole entry, looked up): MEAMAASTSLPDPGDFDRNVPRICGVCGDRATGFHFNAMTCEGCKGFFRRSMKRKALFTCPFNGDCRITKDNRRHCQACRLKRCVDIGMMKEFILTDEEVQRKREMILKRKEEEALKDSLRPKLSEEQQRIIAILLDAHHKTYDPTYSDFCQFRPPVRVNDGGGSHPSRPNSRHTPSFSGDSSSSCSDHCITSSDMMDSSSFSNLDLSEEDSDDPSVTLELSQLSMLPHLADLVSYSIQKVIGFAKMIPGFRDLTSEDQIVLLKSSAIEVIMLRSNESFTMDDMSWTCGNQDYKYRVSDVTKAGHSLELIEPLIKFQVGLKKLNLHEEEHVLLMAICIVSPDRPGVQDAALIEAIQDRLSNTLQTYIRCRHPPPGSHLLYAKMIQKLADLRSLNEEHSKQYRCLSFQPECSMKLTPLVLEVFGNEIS
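Signal is fluorescence polarization, reporting how far test compounds block the interaction of VDR with the SRC2-3 coregulator peptide after a 2 h room-temperature incubation.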
Starred values were filed as active, the others as inactive; ? = inconclusive; . = no result shown; [ ] = another dose, or the depositor's remark. Calls come from the whole dose curve; as a rule, active = well fitted curve in the direction sought with a large enough effect; inconclusive = small, poorly fitted or top-dose-only effect, or another doubt; inactive = no such curve, though single readings can be large; an effect the other way counts as inactive or inconclusive. Unless noted, % is set by controls: 0 for no effect and ±100 for the full control effect; potency is the fitted concentration of half-maximal effect.

SMILES	ALOX12 inh	Sfp PPTase inh	PLK1 PBD block	VDR inh
Cc1ccccc1C(=O)Nc1ccccc1-c1nnn(CC(=O)Nc2ccc3c(c2)OCCO3)n1	0%	56µM*	-13%	2%
COc1cnc(-c2ccccn2)nc1N(C)C	-12%	16µM*	0%	-1%
C=CCSc1nc2c(c(=O)n(C)c(=O)n2C)n1CCc1ccc(OC)cc1	-24%	.	.	.
CCCC(=O)NC(=S)Nc1cccc(NC(=O)c2ccc(Cl)cc2Cl)c1	-11%	2%	27µM*	-6%
Cc1ccc(OCCC(=O)OCC(=O)Nc2cc(C)nn2-c2ccccc2)cc1	0%	19%	-2%	22%
CC(=O)N1C(=O)/C(=C2\SC(=S)N(NS(=O)(=O)c3ccc(C)cc3)C2=O)c2ccccc21	45µM*	45µM*	17µM*	2%
COCCNCCOc1ccccc1-c1ccccc1	?	50µM*	-6%	28%
CCn1cc(/C=C(\NC(=O)c2ccccc2)C(=O)NCCN2CCOCC2)c2ccccc21	-26%	.	-2%	.
COc1ccc2oc(=O)c(/C(C)=N/Nc3ccccc3)cc2c1	32µM*	10%	19µM*	-5%
CC(C)N(C(=O)Cn1c(SCC(=O)NC2CC2)nc2ccccc21)C(C)C	2%	14%	1%	-5%
Cc1cccc(CN2CCC3(CC2)OC(=O)N(Cc2cccnc2)C3(C)c2ccccc2)c1 (stereo not given)	12%	.	.	.
N#Cc1ccccc1S(=O)(=O)N1CCN(CC(O)COc2ccccc2F)CC1 (stereo not given)	?	56µM*	7%	-4%
Cc1ccc(Nc2nc3ccccc3[nH]2)nc1	13%	-17%	1%	-7%
O=C(NCc1ccc2c(c1)OCO2)c1cc(COc2c(F)cccc2F)on1	7%	13%	4%	-4%
COc1cc(C(=O)Nc2sc3c(c2C(=O)NCc2ccco2)CCCC3)cc(OC)c1OC	-6%	16%	-2%	-5%
COc1ccc(S(=O)(=O)N2CCN(C(=O)C3CCC3)CC2)cc1	-18%	.	-4%	6%
COc1ccc(-c2cc(C(=O)Nc3ccc(Br)cc3)no2)cc1	5%	-7%	-8%	-11%
COc1ccc(C2CC(=O)c3cnc(N4CCN(Cc5ccccc5)CC4)nc3C2)cc1 (stereo not given)	0%	-22%	21µM*	-27%
COc1ccc(NC(=O)c2sc3ncnc(N4CCN(c5ccccn5)CC4)c3c2C)cc1Cl	4%	-7%	-10%	-6%
CCc1c(C(C)S(=O)(=O)c2ccc(C)cc2)[nH]c(=O)n1-c1ccc(C)cc1 (stereo not given)	?	56µM*	27µM*	?
O=C(/C=C/Sc1ccccc1)c1ccccc1	7%	-2%	13µM*	-86%
NC(=S)NNc1ccnc2cc(Cl)ccc12	5.6µM*	-81%	21µM*	-15%
CCN(CC)c1nc2ccccc2c(N)c1-c1ccccc1	-97%	79µM*	-6%	1%
O=C(CCSc1ccccn1)Nc1ccc(Br)cc1	-23%	-11%	0%	-8%
Cc1ccc2c(C)ccc(O)c2n1	5%	45µM*	-3%	-13%
SMILES	ALOX12 inh	Sfp PPTase inh	PLK1 PBD block	VDR inh
O=C(CSc1nnc2c(n1)[nH]c1ccccc12)Nc1cccc(S(=O)(=O)N2CCOCC2)c1	-29%	79µM*	-25%	0%
COCc1cc(=O)n2[nH]c(C)c(-c3ccc(Cl)cc3)c2n1	-6%	.	-3%	.
Cc1ccccc1NN=Nc1nc2c([nH]1)c(=O)n(C)c(=O)n2C	-31%	-15%	?	-18%
CCc1ccc2[nH]c(=O)c(C(c3nnnn3CCOC)N3CCN(c4ccccc4)CC3)cc2c1 (stereo not given)	?	32µM*	-8%	-16%
O=C(C1CC1)N1CCC(O)(c2csc(CN3CCOCC3)n2)CC1	74%[176 µM]	.	.	.
S=C1Cc2ccccc2N1	?	3.2µM*	12µM*	2.2µM*
O=C(CSc1ncn[nH]1)Nc1ccccc1C(=O)O	0%	13%	-2%	-2%
CN1CCc2c(sc(N)c2C(N)=O)C1	27%	56µM*	?	-6%
Cc1ccc(OCC(=O)Nc2cccnc2Cl)cc1C	-22%	18%	-10%	-23%
COc1ccc(C(=O)Oc2cc(/C=N/NC(N)=S)ccc2OC)cc1	32µM*	11%	-11%	1%
Cc1nc2ccccc2cc1C(=O)NCc1ccccc1	98%	.	-20%	-15%
CC1(C)C2CC=C(/C=N/NC(=S)NCc3ccccc3)C1C2 (stereo not given)	35µM*	.	.	.
COCCNC(=O)c1cc2sc3ccccc3c2s1	7%	-6%	-3%	-12%
N#CCCn1cc(C(CC(=O)c2ccc(Br)cc2)C(=O)O)c2ccccc21 (stereo not given)	.	12%	-6%	-13%
CC1(C#CC[N+]2(C)CCCCC2)CCC2C(O1)c1ccccc1OC2(C)C (stereo not given)	?	56µM*	?	-12%
CCOc1c(Cl)cc(C(=O)Nc2ccc(C(F)(F)F)cc2)cc1Cl	4%	.	.	.
Cc1ccc(C(=O)CSc2nnc(-c3ccco3)n2Cc2ccccc2)cc1	0%	-14%	2.7µM*	?
CC(C)C(=O)N1CCN(c2ccc(NC(=O)c3ccc4c(c3)OCCO4)cc2Cl)CC1	-12%	-12%	-5%	-19%
c1ccc(-c2cn3nc4c(nc3n2)CCCC4)cc1	?	79µM*	-21%	-4%
Cc1nc2ccccn2c1-c1ccnc(=S)[nH]1	16µM*	10µM*	27µM*	?
Cn1ccnc1-c1cn(Cc2ccccc2Cn2cccn2)nn1	17%	.	.	.
CCOC(=O)COn1c(=O)c(-c2ccc(C)cc2)[n+]([O-])c2ccccc21	?	6%	-3%	-12%
CCCn1nc(C(=O)NCc2ccccc2OC)c2ccccc2c1=O	2%	.	.	.
Cc1ccc2cc(C(c3nnnn3C3CCCC3)N3CCN(c4ccc(F)cc4)CC3)c(=O)[nH]c2c1 (stereo not given)	?	35µM*	0%	6%
Brc1ccc(-c2nn3c(-c4ccncc4)nnc3s2)o1	.	12%	.	.
Cc1cc(OCc2cc(C(=O)N3CCN(C)C(=O)[C@@H]3C)no2)cc(C)c1Cl	-11%	-10%	3%	15%
C#CCN(Cc1ccco1)C(=O)c1cc(COc2ccc(F)cc2Cl)on1	-15%	13µM*	-3%	-1%
